Hits are enriched below; roughly 3.5% of the tested compounds scored in any of these assays.
TEAD-YAP block = TEAD-YAP interaction inhibition | 640,000 tested, 1.4% active | inhibition, % at 9.12 µM | HEK-TIYL cells, TEAD-Gal4/YAP UAS-luciferase luminescence; in the data active = inhibition above about 32%
FBW7 activator = activators of human E3 ligase FBW7; Q969H0; AlphaScreen FBW7–phospho-cyclin E peptide binding, activator screen; normalized activity (activation), % at 26.1 µM; 650,000 tested, 0.13% active; AID 1259310; in the data active = normalized activity above about 1.9%;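 note: purified mutant Fbw7 with reduced substrate affinity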
MITF inh = human MITF inhibition, primary screen | O75030 | AlphaScreen MITF homodimerization, bead proximity signal | inhibition, % at 2.6 µM | 650,000 tested, 0.91% active; in the data active = inhibition above about 50%
GPR151 ag = activates the human receptor GPR151 | 650,000 tested, 1% active | AID 1508602 | PathHunter beta-arrestin GPR151 cells, luminescence | Q8TDV0 | activation, % at 11.2 µM; in the data active = activation above about 4.9%
Target sequence (Q8TDV0 whole entry, looked up): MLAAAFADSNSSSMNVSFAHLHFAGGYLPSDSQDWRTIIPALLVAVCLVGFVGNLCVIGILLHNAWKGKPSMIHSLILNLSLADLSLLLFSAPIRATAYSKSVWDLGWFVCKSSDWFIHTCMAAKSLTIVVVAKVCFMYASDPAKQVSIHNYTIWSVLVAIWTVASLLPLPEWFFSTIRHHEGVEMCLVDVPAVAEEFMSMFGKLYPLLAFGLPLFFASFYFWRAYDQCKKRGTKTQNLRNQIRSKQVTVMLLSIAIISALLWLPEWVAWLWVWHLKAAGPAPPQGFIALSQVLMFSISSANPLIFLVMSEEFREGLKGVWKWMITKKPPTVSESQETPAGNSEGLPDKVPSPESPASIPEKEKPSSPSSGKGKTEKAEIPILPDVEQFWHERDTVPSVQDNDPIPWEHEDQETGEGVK
MITF confirm = human MITF inhibition, confirmation. AlphaScreen MITF homodimerization, biotin/His-MITF beads. shares compounds with MITF inh. inhibition, % at 2.6 µM. 4,700 tested, 16% active;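 active = inhibition above a cutoff derived from the DMSO control wells, cut at about 28% in these data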;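 note: inhibitors lower the bead chemiluminescence by keeping MITF from dimerizing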
AlphaScreen DR = AlphaScreen optical interference, dose response counter-screen; IC50, µM; shares compounds with MITF inh; 480 tested, 6% active; AlphaScreen optical interference counterscreen, cell-free; call rule not given here
AlphaScreen intf2 = AlphaScreen optical interference, counter-screen; shares compounds with MITF inh; LysRS AlphaScreen counterscreen, signal interference, triplicate; inhibition, % at 2.6 µM; 4,700 tested, 7.6% active; AID 1259376;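 active = inhibition above a cutoff derived from the DMSO control wells, cut at about 30% in these data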
Each line names hits and unclear results; the compound was inactive in the other large screens (follow-up assays come after a bar, where shown).

COc1cc(CNCc2ccncc2)cc(OC)c1OC	MITF inh 58 | MITF confirm inactive | AlphaScreen intf2 inactive
CCc1ccccc1N(C(=O)c1ccc(C)cc1)C1C=CS(=O)(=O)C1 (stereo not drawn)	none
CCN(CC)CCCOc1c(OC)cccc1OC	MITF inh 75 | MITF confirm inactive | AlphaScreen intf2 inactive
CC(C)=CCN1CCN(Cc2cccc(OCCO)c2)CC1CCO (stereo not drawn)	none
Cc1ccc(C(=O)Nc2ccc3nc(N4CCN(C)CC4)sc3c2)cc1	none
Cc1ccc(S(=O)(=O)N(CC(=O)O)c2ccc(C)cc2C)cc1	none
O=C(CNCCN1CCOCC1)NCc1ccc2c(c1)OCO2	MITF inh 84 | MITF confirm inactive | AlphaScreen intf2 inactive
O=C(CNCCN1CCOCC1)Nc1ccc(OC(F)(F)F)cc1	MITF inh 60 | MITF confirm inactive | AlphaScreen intf2 inactive
CCOC(=O)c1cnc2ccc(OC)cc2c1Nc1cccc(C)c1	none
CC1CC(C)CN(CC(=O)Nc2c3c(nc4ccccc24)CCC3)C1 (stereo not drawn)	MITF inh 73.8 | MITF confirm inactive | AlphaScreen intf2 inactive
C(=N\Nc1nc(-c2ccccn2)cs1)/c1cccnc1	MITF inh 52 | MITF confirm 30 | AlphaScreen intf2 54
COc1cccc(N2C(=O)/C(=C/c3ccc([N+](=O)[O-])s3)C(=O)NC2=S)c1	none
CCC(C)NS(=O)(=O)c1ccc(Br)cc1 (stereo not drawn)	none
C1=CC2CC1CC2CN1CCN(Cc2ccncc2)CC1 (stereo not drawn)	MITF inh 79 | MITF confirm inactive | AlphaScreen intf2 inactive
Cc1ccc2[nH]c(C)c(CCNS(=O)(=O)c3cc([N+](=O)[O-])ccc3C)c2c1	none
CC1CCCC(N2CCN(Cc3ccc([N+](=O)[O-])cc3)CC2)C1 (stereo not drawn)	MITF inh 93.8 | MITF confirm inactive | AlphaScreen intf2 inactive
Cc1cc(NC(=O)c2ccc3c(c2)C(=O)N(CC2CCCO2)C3=O)no1 (stereo not drawn)	none
COc1ccc(C[C@@H]2NC(=O)[C@H]3CN(C(=O)NCc4ccccc4)CCN3C2=O)cc1	MITF inh 79 | MITF confirm 72 | AlphaScreen DR inactive | AlphaScreen intf2 inactive
CCOC(=O)N1CCc2c(sc3c2C(=O)NC(c2ccc(Cl)cc2)N3)C1 (stereo not drawn)	none
CCOC(=O)C1=C(O)/C(=C\c2ccc(C(C)C)cc2)N=C1C	none
O=C1NC(=O)/C(=C\c2cc(Br)cc(Br)c2O)S1	none
CSc1nc2ccc(NC(=O)C3CC(=O)N(c4ccc5c(c4)OCCO5)C3)cc2s1 (stereo not drawn)	none
CC12CCC(C(=O)N(NC(=O)CCc3ccccc3)C1=O)C2(C)C (stereo not drawn)	MITF inh 65 | MITF confirm inactive | AlphaScreen intf2 inactive
O=C(CNCCN1CCOCC1)Nc1ccc2c(c1)OCO2	MITF inh 87 | MITF confirm inactive | AlphaScreen intf2 inactive
COc1ccc(/C=C/C(=O)NCCNC(=O)c2ccccc2)cc1OC	none
Cc1cccn2cc(-c3cc4c(ccc5ccccc54)oc3=O)nc12	none
Cc1ccc2nsnc2c1NC(=O)c1ncn[nH]1	MITF inh 52.5 | MITF confirm inactive | AlphaScreen intf2 inactive
Clc1ccccc1CN1CCN(C2CCCC2)CC1	MITF inh 74 | MITF confirm inactive | AlphaScreen intf2 inactive
COc1ccc(OCC(O)Cn2c(NCCCn3ccnc3)nc3c2c(=O)n(C)c(=O)n3C)cc1 (stereo not drawn)	none
COc1cccc(CNCc2ccncc2)c1	none
C[C@]12CCCCC1CCC1C2CC[C@]2(C)C(N)CCC12 (stereo partly drawn)	none
CC(C)(c1ccccc1)c1ccc(OCC(O)CNC2CCS(=O)(=O)C2)cc1 (stereo not drawn)	MITF inh 77 | MITF confirm inactive | AlphaScreen intf2 inactive
CN1/C(=C/C(=O)C2CCC2)Sc2ccccc21	none
CCOC(=O)c1ccc(N2C(=O)C(=O)/C(=C(\O)c3ccc(OC)cc3)C2c2ccccc2[N+](=O)[O-])cc1 (stereo not drawn)	MITF inh 52 | MITF confirm inactive | AlphaScreen intf2 inactive
COC(=O)c1ccc(Cn2c([N+](=O)[O-])cnc2C)cc1	MITF inh 78 | MITF confirm inactive | AlphaScreen intf2 inactive
COc1ccc2c3c(cccc13)C(=O)N(C)C2=O	MITF inh 67 | MITF confirm 76 | AlphaScreen DR inactive | AlphaScreen intf2 inactive
O=C(c1nc2sccn2c1CNCC(c1ccccn1)N1CCOCC1)N1CCCC1 (stereo not drawn)	none
O=C(C1CCC1)N1CCC(Cn2cnc3ccccc32)CC1	MITF inh 52 | MITF confirm inactive | AlphaScreen intf2 inactive
C=CCn1c(=NC(=O)C2=COCCO2)sc2cc(F)ccc21	FBW7 activator 1.9
COc1cc(OC)cc(C(=O)Nc2nc(-c3cc4ccccc4o3)cs2)c1	none
c1ccc(CNc2nc(Nc3ccccn3)nc3c2ncn3-c2ccsc2)cc1	none
CN(CC(=O)NCc1nc(-c2ccccc2)no1)S(=O)(=O)c1ccc(Cl)cc1	none
C/C=C/c1ccc(OCCCNC(C)CC)c(OC)c1 (stereo not drawn)	MITF inh 83 | MITF confirm inactive | AlphaScreen intf2 inactive
Cc1cccc(C(=O)N2CCN(c3oc(-c4ccc(Cl)cc4)nc3C#N)CC2)c1	MITF inh 75 | MITF confirm inactive | AlphaScreen intf2 inactive
CSc1ncc(C(=O)Nc2ccccc2Br)c(C)n1	none
CN(C)c1cc(NC(=O)CNC(C)(C)C)c(O)c2c1C[C@H]1C[C@H]3[C@@H](N(C)C)C(=O)C(C(N)=O)=C(O)[C@@]3(O)C(=O)C1=C2O	MITF inh 78 | MITF confirm 60 | AlphaScreen DR inactive | AlphaScreen intf2 inactive
FC(F)(F)c1ccccc1CN1CCC(N2CCCC2)CC1	MITF inh 57 | MITF confirm inactive | AlphaScreen intf2 inactive
c1cncc(Nc2nc(NCc3nc4ccccc4[nH]3)c3ncn(C4CCCCC4)c3n2)c1	TEAD-YAP block 70.4
O=C(CCc1cccnc1)NCc1nnc2n1CCN(CC1CC=CCC1)CC2 (stereo not drawn)	none
NC(=O)Cn1cnc2sc3c(c2c1=O)CCC3	MITF inh 66 | MITF confirm 60 | AlphaScreen DR inactive | AlphaScreen intf2 inactive
CCN1C(=C2C(=O)c3ccccc3C2=O)C=Cc2cc(C)ccc21	none
c1ccc(-c2nc(NC3CC3)cc(-c3ccncc3)n2)nc1	none
COc1cccc(CN2CCC(N3CC(C)OC(C)C3)CC2)c1OC (stereo not drawn)	MITF inh 87 | MITF confirm inactive | AlphaScreen intf2 inactive
CCOc1cc(C=O)ccc1OCCCCN1CCN(CC)CC1	MITF inh 70.9 | MITF confirm inactive | AlphaScreen intf2 inactive
Cc1nnn(C23CC4CC(CC(CC(=O)Nc5ccc(F)cc5)(C4)C2)C3)n1	MITF inh 75 | MITF confirm inactive | AlphaScreen intf2 inactive
COc1ccccc1CN1CCC(N2CC(C)OC(C)C2)CC1 (stereo not drawn)	MITF inh 52 | MITF confirm inactive | AlphaScreen intf2 inactive
O=C(CSCc1ccccc1)N1CCC(Cn2cnc3ccccc32)CC1	MITF inh 67 | MITF confirm inactive | AlphaScreen intf2 inactive
CCN(CCN(C)C)Cc1ccc(F)cc1	MITF inh 60.0 | MITF confirm 28.2 | AlphaScreen DR inactive | AlphaScreen intf2 inactive
CCN1CCN(CCOc2ccc(Cl)cc2Br)CC1	MITF inh 56.6 | MITF confirm inactive | AlphaScreen intf2 inactive

Bioassay records deposited in PubChem by The Scripps Research Institute Molecular Screening Center.
